# Data from PubChem BioAssay AID588382 (National Center for Advancing Translational Sciences (NCATS), 2011).
# About 150 (12%) of roughly 1,300 compounds were called active. Entries that show only a call come without a potency. About 30% were inconclusive and are not listed. This is one part of a sample in which actives are shown more often than they occur. Calls come from the whole dose curve; as a rule, active = well fitted cell-killing curve with a large enough effect; inconclusive = small, poorly fitted or top-dose-only effect, or effect the other way; inactive = flat fitted curve, though single readings scatter.
# Assay: qHTS of small molecules that selectively kill Giardia lamblia: Hit Validation in HepG2 cytotox;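 note: compound exposure lasted overnight at 37 deg C; nearly all actives have a fitted effect of over 55% in size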
# Settings: cell viability; Potency: HepG2 cytotoxicity; series mostly up to 38.3 µM
# Text: Giardia lamblia is a human pathogen afflicting impoverished nations, and the most common cause of outbreaks of diarrhea in the United States. Giardia has been classified by the CDC as a category B bioterrorism organism. The favored anti giardiasis drugs in the US are metronidazole or tinidazole, compounds that have undesirable side effects. Moreover, increasing resistance to drug regimes and recurrence are a concern. It is thus clear that alternative drug treatments are needed.
# In a collaboration between the University of Maryland, College Park and the NIH Chemical Genomics Center, a bioluminescence Giardia viability assay based on the trophozoites' ATP content was developed. This assay is suitable for high throughput screening, and miniaturized the assay for compound screening in 1536-well plates. The goal of the project is to screen the Molecular Libraries Small Molecule Repository (MLSMR) for compounds that selectively kill Giardia trophozoites. This counterscreen looks at the toxicity of the compounds against the human HepG2 cell line.
# NIH Chemical Genomics Center [NCGC]
# NIH Molecular Libraries Probe Centers Network [MLPCN]
# Assay Submitter (PI): Osnat Herzberg, University of Maryland, College Park, MD.
# 4 uL of HepG2 cells ae dispensed into white 1536-well plates. They are incubated overnight at 37 deg C and then 23 nL of compounds are transferred to the wells with a pintool. Plates are incubated overnight at 37 deg C. 2 uL of ATPLite is added and the plates are incubated for 15 min at room temperature before they are read on the ViewLux for luminiescence.
# Potency is the fitted concentration of half-maximal effect.
row,SMILES,Potency
1,[Hg+][c]1ccccc1,1.85 µM (active)
2,O=[N+]([O-])c1ccc(O)c([N+](=O)[O-])c1,inactive
3,O=[N+]([O-])c1ccc(-c2ccccc2)c([As](=O)(O)O)c1,inactive
4,NC(=O)c1cc(N2CC2)c([N+](=O)[O-])cc1[N+](=O)[O-],inactive
5,CC(C)(O)C1C2OC(=O)C1C1(O)CC3OC34C(=O)OC2C14C (stereo not given),inactive
6,c1ccc2c(c1)[I+]c1ccccc1-2,0.0826 µM (active)
7,O=c1c2ccccc2nc(/C=C/c2ccc(O)cc2)n1-c1cccc(O)c1,inactive
8,CCn1nc(/C=C/c2ccccc2)nc2c(=O)n(C)c(=O)nc1-2,6.56 µM (active)
9,CN(C)C(=O)Oc1ccc(Br)c2ccccc12,inactive
10,Fc1ccc(C2NCCc3[nH]cnc32)cc1 (stereo not given),inactive
11,CNC(=O)Oc1cccc(-c2cn3cc(Cl)ccc3n2)c1,1.85 µM (active)
12,O=c1c2ccccc2nc(/C=C/c2ccc([N+](=O)[O-])o2)n1-c1ccc(O)cc1,3.69 µM (active)
13,CC1CN(c2ccc([N+](=O)[O-])c3cccnc23)CC(C)N1 (stereo not given),inactive
14,Cc1ccc(C(c2nnnn2Cc2ccccc2)N2CC=C(c3ccc(F)cc3)CC2)cc1 (stereo not given),inactive
15,O=[N+]([O-])c1cc([As](=O)(O)O)ccc1O,inactive
16,COC1/C=C/C=C(\C)Cc2cc(O)c(Cl)c(c2)N(C)C(=O)CC(OC(=O)C(C)C)C2(C)OC2C(C)C2CC1(O)NC(=O)O2 (stereo not given),inactive
17,COC(COC(N)=O)C1=C(N2CC2)C(=O)C(C)=C(N2CC2)C1=O (stereo not given),0.185 µM (active)
18,COC(=O)c1nc(-c2ccc3c(n2)C(=O)C(N)=C(OC)C3=O)c(N)c(-c2ccc(OC)c(OC)c2O)c1C,1.04 µM (active)

row,SMILES,Potency
1,CCOc1ccc(-n2c(-c3cccs3)nc3ccccc3c2=O)cc1,inactive
2,CCOC(=O)C1CCCN(c2ccc([N+](=O)[O-])c3nonc23)C1 (stereo not given),inactive
3,c1ccc2c(c1)[IH]c1ccccc1-2,0.0927 µM (active)
4,Cc1nc2ccccc2c(=O)n1-c1cc([N+](=O)[O-])cc([N+](=O)[O-])c1,inactive
5,Cc1cc([N+](=O)[O-])c2ccccc2[n+]1[O-],1.17 µM (active)
6,C=CC1CN2CCC1CC2[C@@H](OC(=O)c1ccc(OC)cc1)c1ccnc2ccccc12 (stereo not given in full),inactive
7,CC1CC(C)CC(C)C(O)C(C#N)=CC=CCC(C2CCCC2C(=O)O)OC(=O)CC(O)C(C)C1 (stereo not given),2.33 µM (active)
8,CC(C)c1ccc(N=Nc2c(O)[nH]c(=O)[nH]c2=O)cc1,inactive
9,NN=C(N)N,inactive
10,CN1CCN(c2ccc([N+](=O)[O-])c3cccnc23)CC1,inactive
11,C[N+]12CCC(CC1)C(=C(c1ccccc1)c1ccccc1)C2,inactive
12,CC1=C(N2CC2)C(=O)C(CO)=C(N2CC2)C1=O,0.0656 µM (active)
13,C[C@@H]1C[C@@H]([C@H](O)CC2CC(=O)NC(=O)C2)C(=O)[C@@H](C)C1,inactive
14,Cc1nc2c(=O)n(C)c(=O)nc-2n(C)n1,0.656 µM (active)
15,CN(c1ccccc1)c1ccc([N+](=O)[O-])c2nonc12,inactive
16,C[C@H]1C[C@@H](C)C(=O)[C@@H]([C@H](O)CC2CC(=O)NC(=O)C2)C1,inactive
17,CCCCn1c(=O)c(C(=O)NCc2ccccc2OC)c(O)c2ccccc21,inactive
